# In ChEMBL document CHEMBL3988442, “University of Dundee, Small-Polar-MMV Screening Library” (2021):
# Among all 48,000 compounds or so, about 13,000 (27%) showed an effect of 50% or more. This is one part of the list.
# Test system: Wolbachia pipientis
# Assay: Anti-Wolbachia Cell-Based Screen
# Type: functional
# Parameters: scale not given: in the data most compounds retested in dose-response had high values
# Details: 5 µM
row,Compound,Percent Effect
1,Cc1cnc(N2CC[C@H]3[C@@H]2CCC(=O)N3c2cccnc2)nc1.O=C(O)C(F)(F)F.O=C(O)C(F)(F)F,-6.762%
2,O=C(O)C(c1ccc2c(c1)OCCO2)N1CCCCCC1 (stereo not drawn),-0.2284%
3,CC(=O)N1CCC2(C1)c1ccccc1S(=O)(=O)N2Cc1ccccc1 (stereo not drawn),103.8%
4,CCc1c(C(=O)O)nnn1-c1ccc(C)cc1C,82.86%
5,CC(C)(C)c1nc(CN2CCOC(Cn3cncn3)C2)cs1 (stereo not drawn),103.7%
6,c1ccc(Cn2cc(CNC3CCc4ncnn4C3)cn2)cc1 (stereo not drawn),1.382%
7,Cc1nc(CN2Cc3nccn3CC(CN3CCCC3)C2)cs1.O=C(O)C(F)(F)F.O=C(O)C(F)(F)F (stereo not drawn),-3.569%
8,Cc1nnc2n1CCN(CCOc1ccccc1)C2,2.68%
9,CNc1ncc(CN(C)Cc2cc(O)c3cccc(Cl)c3n2)cn1,-16.65%
10,Cc1cccc(CNC(=O)C2CCC(=O)N(Cc3ccccc3F)C2)n1 (stereo not drawn),-24.63%
11,CC(C)c1nccn1C1CCCN(C(=O)c2ccc3[nH]cnc3c2)C1 (stereo not drawn),-5.197%
12,CC(C)NCC1OCCc2cn(C)nc21.O=C(O)C(F)(F)F (stereo not drawn),25.68%
13,Cc1nnc2ccc(NCC3(N4CCCCC4)CCOCC3)nn12,-7.148%
14,CC(C)CN1C(=O)CO[C@@H]2CN(C(=O)C3CCOC3)C[C@H]21 (stereo partly drawn),-11.41%
15,Cn1nc(C(=O)N2CCSCC2)cc1NC(=O)c1ccco1,98.85%
16,O=C(CN1CCCC(c2ncc[nH]2)C1)NCCCN1CCCCCC1=O (stereo not drawn),11.49%
17,CCOc1cc(CN(C)CCOC)ccc1OC(F)F,9.652%
18,Cc1ccc(CCNC(=O)c2cccnc2)o1,-1.027%
19,COc1cccc(NC(=O)NC(C)(C)c2noc(C)n2)c1,-4.672%
20,Cn1ncc(N2CCC(CNC3Cc4ccccc4C3)C2)cc1=O (stereo not drawn),-0.06487%
21,CS(=O)(=O)c1cc(Cl)cnc1C1CCN(C(=O)C2CC2)CC1,82.8%
22,Cc1cc(C)cc(OCCC(=O)N2CCCC(n3cncn3)C2)c1 (stereo not drawn),-4.983%
23,Cn1cc(CN2Cc3cn(C)nc3C(COCC3CC3)C2)cn1 (stereo not drawn),-9.412%

row,Compound,Percent Effect
1,Cc1cccc(-c2nc(C)nn2CC(=O)NC(C)C)c1,108.3%
2,COc1ccc(-n2nc(C(C)C)nc2COC(C)C)cc1,-17.3%
3,COCCOCC(=O)N1C[C@H]2CC[C@@H]1CN(C1Cc3ccccc3C1)C2,11.56%
4,COCC1CCN(C(=O)c2cccc(S(=O)(=O)NCC3(C)COC3)c2)C1 (stereo not drawn),-10.59%
5,Cn1cnc2c1C(COCC1CCOCC1)CN(C(=O)C1CC=CC1)C2.O=C(O)C(F)(F)F (stereo not drawn),-7.237%
6,O=C(NCC(=O)N1CCCCC1)c1ccc(Cl)cc1I,-12.84%
7,O=C(C[S+]([O-])Cc1cccc(Cl)c1)NC1CCCC1 (stereo not drawn),-4.291%
8,Cc1cc(CN2C[C@H]3CCC[C@@]3(COCC(=O)N3CCCC3)C2)no1,-8.943%
9,CN(Cc1ccccn1)C(=O)[C@H]1CO[C@H]2CCN(CC3CC3)C[C@H]2C1.O=C(O)C(F)(F)F.O=C(O)C(F)(F)F,99.36%
10,CCc1nc(Cn2c(=O)n(CC)c3ccccc32)no1,-6.157%
11,Fc1cnc(N2CC[C@@H]3O[C@@H](COCc4cccnc4)CC[C@@H]32)nc1.O=C(O)C(F)(F)F,-5.936%
12,O=C1NCCCCC1NCc1csc(-c2ccsc2)n1 (stereo not drawn),-2.584%
13,CC(C)CNC(=O)c1ccc2nnc(C3CCN(S(C)(=O)=O)C3)n2c1 (stereo not drawn),-4.952%
14,CCOc1ccc(NC2CCN(CC(F)(F)F)C2=O)cc1C (stereo not drawn),-0.2214%
15,O=C(c1cccc(O)n1)N1CCC(O)(CN2CCC(F)(F)CC2)C1 (stereo not drawn),119.2%
16,CNc1nc(C(=O)NCc2cccnc2N(C)C2CCCCC2)cs1,1.168%
17,CC(=O)NC(C)(C)c1noc(C2(C#N)CCCCC2)n1,-6.661%
18,Cc1nc(N2CCCCC2)ncc1-c1cc(O)[nH]n1,24.53%
19,COc1ncccc1-c1nc(-c2ccccn2)nn1C1CCS(=O)(=O)C1 (stereo not drawn),10.63%
20,COc1ccc2[nH]c(=O)c(CN(C)CCN3CCCC3)cc2c1,-6.943%
21,Cc1cccnc1NCCNc1cc(C(C)C)nc2ccnn12,101.8%
22,CCOc1ccc(C#N)cc1NC(=O)N1CCC(N2CCCC2)C1 (stereo not drawn),-9.106%
23,CC(C)C(C)NC(=O)c1ncn2c1CN(C)S(=O)(=O)c1ccccc1-2.O=C(O)C(F)(F)F (stereo not drawn),211.3%

row,Compound,Percent Effect
1,CN(Cc1ccoc1)c1ccc(-c2nccn2C)nn1,-4.933%
2,CCOCCCNC(=O)CN(c1ccc(C)c(C)c1)S(C)(=O)=O,99.16%
3,O=C(c1ccsc1)N1CC(C(=O)N2CCOCC2)C2(CCOCC2)C1 (stereo not drawn),-0.6494%
4,COc1ncccc1C1CC(=O)NCc2nc3sccn3c21 (stereo not drawn),-19.07%
5,Cc1ccc2c(n1)N(CC1CC1)CCN(C(=O)NC1CC1)C2.O=C(O)C(F)(F)F,-6.473%
6,O=C(CN1CCCC(c2ccn[nH]2)C1)Nc1nncs1 (stereo not drawn),12%
7,O=C1C[C@H]2CC[C@@H](CN1)N2C(=O)CCc1ccc2c(c1)OCO2,96.79%
8,Cn1cc(-c2c(C#N)c(N)nc3c2CCc2[nH]ccc2-3)cc1C#N,-2.103%
9,Cc1ccccc1-c1cncc(C2CCN(Cc3cnn(C)c3)CC2)n1,99.14%
10,O=C(NCCN1CCNCC1)c1c(O)c2ccccc2[nH]c1=O,23.98%
11,Cc1csc(C(Cc2ccsc2)NC(=O)c2cc(=O)n(C)c(=O)n2C)n1 (stereo not drawn),142.4%
12,COC(=O)c1ccc(Cn2cccc(C(F)(F)F)c2=O)c(OC)c1,9.312%
13,CCN(C(=O)c1cccc2c1OCO2)c1ccccc1,-1.465%
14,Cc1ocnc1C(=O)N(Cc1cccnc1)C[C@@H]1CCC(=O)N1,-1.977%
15,CCc1cc(C(=O)N2CCc3c(ncn3CCc3ccccc3)C2)[nH]n1,0.9556%
16,Cc1ccc(CN2CC[C@H]3C[C@H](c4nc(C5CC5)cs4)O[C@@H]3C2)o1,7.352%
17,CCc1nccn1C1CCCN(C(=O)c2ccnc(N(C)C)c2)C1 (stereo not drawn),1.194%
18,Cc1noc(C)c1CNC(C)c1ccc(S(=O)(=O)N(C)C)cc1 (stereo not drawn),-12.9%
19,CC(=O)N(Cc1noc(C2CC2)n1)C1CCN(Cc2ccccn2)C1 (stereo not drawn),122.2%
20,O=C(c1cc(-n2cccn2)ccc1Cl)N1CCCC(N2CCCC2)C1 (stereo not drawn),114.1%
21,CCN(CC)Cc1ccc(C(=O)NC2CCc3cc(F)ccc32)o1 (stereo not drawn),6.12%
22,Cn1ccnc1CN1CCN(CC(O)c2cc(F)ccc2F)CC1 (stereo not drawn),92.89%
23,Cc1cc(NC(=O)NCc2ccccn2)n(C)n1,11.39%

row,Compound,Percent Effect
1,CCn1nc(C)c(CNC(=O)C2COc3ccccc3C2)c1C (stereo not drawn),-10.56%
2,Cc1ccccc1NC(=O)N1CC[C@@H]2CN(C)S(=O)(=O)[C@@H]2CC1,-6.47%
3,Cc1ccc(CN2Cc3c(C(=O)N(C)C)nn(C)c3C2)s1.O=C(O)C(F)(F)F,-8.124%
4,O=C(NCc1ccccc1CN1CCCCC1)Nc1nncs1,-2.637%
5,CCS(=O)(=O)NCC(=O)N(C1CC1)C1Cc2ccccc2C1,0.1274%
6,CNC(=O)C1(N2CCC[C@H]2C(=O)NC2CCOCC2)CCOCC1.Cl,-3.696%
7,Cc1c(C(=O)N2CCCC(n3nnc4cc(F)ccc43)C2)cnn1C (stereo not drawn),103.4%
8,CCC(CCNCc1cnc(C2CCC2)s1)N1CCCC1=O (stereo not drawn),3.115%
9,COc1cc(C)nc(N2CCN(C(=O)CCc3ccco3)CC2)n1,12.06%
10,Cc1cnn(CCNCC(=O)NCCOc2ccccc2)c1,-6.94%
11,CCCn1ncc(-c2ccnc(NC3CC(C)(C)NC(C)(C)C3)n2)c1C,10.1%
12,COCCN1Cc2ccccc2C2(CCN(C(=O)c3ccco3)CC2)C1,91.37%
13,COc1cc(CNCc2c(C)nn(CC(C)C)c2N(C)C)ccn1,90.35%
14,O=C(CN1CCCc2c(F)cc(Br)cc21)N1CCN(C(=O)C2CC2)CC1,3.977%
15,Cc1nnc(NCC(c2cccs2)N2CCCC2)c(C#N)c1C (stereo not drawn),15.53%
16,OC1(CN2CCCCC2)CCN(c2cc(C(F)(F)F)ccn2)C1 (stereo not drawn),106.3%
17,CCc1nccn1C1CCCN(C(=O)Cc2cn3ccsc3n2)C1 (stereo not drawn),106.2%
18,O=c1cc(CNS(=O)(=O)C2CC2)nc2n1CCCNC2,10.88%
19,CCN(CC)Cc1nc2c(o1)CN(C(=O)c1ccc3[nH]ccc3c1)C2.O=CO,2.766%
20,Cc1nc(CNC2CC(=O)N(CCc3cccc(Cl)c3)C2)c[nH]1 (stereo not drawn),91.72%
21,CN(C)CCN(C)C(=O)c1cnc2c(c1)nc(-c1ccccc1Cl)n2C,-6.044%
22,CCCN(Cc1ccc(OC)nc1)Cc1ccccc1OC,7.541%
23,CC(C)C(=O)NCC(=O)N(C)C1CCCN(CCc2ccccc2)C1 (stereo not drawn),-4.152%

row,Compound,Percent Effect
1,Cc1c(CNC(=O)C2CCCN2C(=O)C2CC2)oc2ccccc12 (stereo not drawn),-1.359%
2,CN(Cc1nnc(-c2cccs2)o1)Cc1nc2c(s1)CCCC2,-3.278%
3,CN(CC(=O)NCC(O)c1cccc(F)c1)C(=O)OC(C)(C)C (stereo not drawn),1.189%
4,Cc1nn(C)cc1S(=O)(=O)N[C@@H]1CC[C@@H](n2ccnc2C)[C@@H]1O,99.22%
5,COCCCNC(=O)CN(C)Cc1ccc(F)cc1Cl,-11.13%
6,COc1ccc(F)cc1C[S+]([O-])CC(=O)NCc1ccccc1 (stereo not drawn),-20.74%
7,Cn1ccc(-c2cc(C(=O)N3CCC(C(N)=O)CC3)c3ccccn23)n1,110.4%
8,CCOC(=O)N1CCc2ccccc2C12CCNCC2.Cl,93.5%
9,CC[C@H]1COCCN1C(=O)c1cnc(C(C)C)nc1C,-0.1974%
10,O=C(Nc1ccc(-c2ccccc2)cn1)C1CCN(C(=O)C2CC2)CC1,26.94%
11,Cc1nn(C)c(C)c1C(=O)NC(C)CC(=O)c1cccs1 (stereo not drawn),89.66%
12,Cc1ccc(S(=O)(=O)NC[C@H]2OC[C@@H](NCc3cccnc3)[C@@H]2O)cc1,-9.264%
13,Cc1cccc(C(=O)N2C[C@@H]3COC[C@@H](CC(=O)N4CCCC4)[C@@H]3C2)n1.O=C(O)C(F)(F)F,117.6%
14,CC(Cn1cccn1)C(=O)N1CCC(NS(C)(=O)=O)CC1 (stereo not drawn),-5.413%
15,COc1ccc(CN[C@@H]2CO[C@H](CNC(=O)N3CCOCC3)[C@H]2O)cc1,3.527%
16,Cc1cc(C)n(CC(=O)N2C[C@@H]3CC[C@H](C2)N(CC2CCC2)C3)c(=O)n1,9.507%
17,Clc1ccccc1-c1nc(CNCCn2cccn2)cs1,-5.873%
18,Cc1oc(-c2ccsc2)nc1CNCCn1cccn1,-19.09%
19,c1cncc(-c2cccc(-c3ccn(CCN4CCCCC4)n3)c2)c1,18.24%
20,Cc1nsc(NC(=O)NC2(CN3CCCCC3)CCCCC2)n1,1.448%
21,Cn1cc(C(=O)NC2CCCC2)c(-c2cccnc2)n1,1.647%
